In the library only some 3.4% were active in any assay of this set; here they are far more common.
FXN GAA850 act – increases GAA850 frataxin promoter reporter activity; activation, % at 6 µM; HEK293 lucGAA850 FXN promoter luciferase reporter, 24 h; percent of 10 µM SAHA response; hit rate 0.56% among 360,000;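 active = activation above the average of all compounds screened plus 3 SD, cutoff fixed separately per campaign, cut at about 7.5% in these data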
PG9 binder – PG9 antibody binding by small molecule; TR-FRET gp120-PG9 antibody binding; inhibition, % at 6.7 µM; hit rate 0.43% among 360,000; AID 624416; in the data active = inhibition above about 8.5%
SMARCA2 act – SMARCA2 function activation, primary screen | AID 652017 | activation, % at 9.1 µM | hit rate 1% among 370,000 | MG213 cells, MMTV-luciferase reporter, dexamethasone, overnight; in the data active = activation above about 7.8%
AI-2 QS mod – modulators of Vibrio harveyi AI-2 quorum sensing system; hit rate 0.4% among 300,000; Vibrio harveyi JMH597 AI-2 luminescence/OD600 ratio, 9 h; stronger effect = lower value; strain lacks LuxN and CqsS sensors; 0 = neutral-control median; activity change, % at 7.5 µM; in the data active = activity change below about -75%, passing the limit was not always enough;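 note: luminescence divided by OD600 gain over 9 h not by final OD600 alone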
HSP90 inh – HSP90 refolding inhibition in rabbit reticulocyte lysate; luciferase refolding luminescence, 3 h; inhibition, % at 5.6 µM; hit rate 0.91% among 290,000; AID 1789;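 active = inhibition above the screen-wide mean plus 3 SD, computed separately per campaign, cut at about 16% in these data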;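 note: inhibitors lower the luminescence because luciferase stays unfolded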
HSF1 inh – HSF1 inhibition; NIH3T3-HGL HSE-luciferase, MG132-induced, luminescence 8 h; stronger effect = lower value; activity change, negative = inhibition, % at 7.5 µM (by protocol); hit rate 0.77% among 300,000;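 active = more than half of replicate wells show activity change below -50%, luminescence cut by over half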;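 note: luciferase reports HSF-1 transcriptional activity via heat shock element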
GAA30 counter – counter-screen for GAA850 frataxin promoter activators: GAA30 promoter activation | HEK293 lucGAA30 FXN promoter luciferase, 24 h; DMSO = 0%, 5 µM ipriflavone = 100% | activation, % at 6 µM | AID 588350 | shares compounds with FXN GAA850 act | hit rate 66% among 1,900;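 active = mean activation above the mean of solvent-only control wells plus 3 SD, cut at about 22% in these data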;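 note: counterscreen of GAA850 promoter hits where activity marks nonselective or luminescence artifacts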
GAA850 confirm – confirmation of GAA850 frataxin (FXN) promoter activators; shares compounds with FXN GAA850 act; HEK293 lucGAA850 FXN promoter luciferase reporter, 24 h; 100% = activation by SAHA; activation, % at 6 µM; hit rate 86% among 1,900; AID 588351;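 active = mean activation above a set limit taken from the primary screen, cut at about 8% in these data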
A number is an active result; . = inactive; / = no result given.

SMILES	FXN GAA850 act	PG9 binder	SMARCA2 act	AI-2 QS mod	HSP90 inh	HSF1 inh	GAA30 counter	GAA850 confirm
CC(C=NN=C1C(=O)Nc2ccccc21)=Cc1ccccc1	/	.	.	/	/	/	/	/
C[C@H](NC(=O)[C@@H]1CCCN1C(=O)[C@@H]1CCCN1C(=O)c1cccc2ccccc12)c1ccccc1	/	.	.	/	/	/	/	/
O=C(Cc1c[nH]c2ccccc12)Nc1ccc(Nc2cccnc2)cc1	/	.	.	/	/	/	/	/
NC(=O)C1=CC2C3C=CC2(O)C(=O)OC3O1 (stereo not drawn)	8.3	.	.	/	/	/	.	16
CC1=NNC(=O)/C1=C\c1cn(-c2ccccc2)nc1-c1ccccc1	8.0	.	.	.	.	.	.	15
Cc1ccccc1/C=N/Nc1ncnc2nc[nH]c12	8.4	.	.	.	.	.	64	21
COc1ccc(-c2nnc(SCC(=O)N3CCOCC3)o2)cc1	7.7	.	.	.	.	.	101	30
COc1cccc(C2NC(=O)c3ccccc3O2)c1OC (stereo not drawn)	.	.	.	.	.	.	/	/
COc1ccc(-c2[nH]c(-c3ccc(Cl)cc3)nc2SCC(=O)Nc2nccs2)cc1	19	.	.	.	.	.	.	8.9
COc1ccc(-c2nc(C#N)c(NCCc3ccccc3)o2)cc1OC	8.2	.	.	.	.	.	100	34
CCc1cc2c(nc1CC)CCCN2Cc1ccccc1C(F)(F)F	/	.	.	/	/	/	/	/
Cc1ccc(NC(=O)NC2CCCCCCC2)cc1C	9.7	.	.	.	.	/	93	36
NC(Cc1ccc(Cl)cc1)c1csc(NC(=O)Nc2ccccc2)n1 (stereo not drawn)	7.6	.	.	/	/	/	.	11
CCCCOP(=O)(c1ccc(N(C)C)cc1)C(O)c1c(Cl)cccc1Cl (stereo not drawn)	16	.	.	.	.	.	.	11
CC[C@@]12C(=O)N(c3ccc(C)cc3)C(=O)N1[C@H](c1ccc(OC)cc1)[C@@H]1C(=O)N(C(C)(C)C)C(=O)[C@@H]12	11.5	.	.	.	.	.	32.7	13.1
C/C(=N/NC(=O)c1ccc(Br)o1)c1cccc(NC(=O)c2ccc(F)cc2)c1	.	.	.	.	.	.	/	/
Cc1ccsc1/C=N/Nc1ncnc2nc[nH]c12	13	.	.	.	.	.	129	48
CCOC(=O)c1[nH]c(C)c(C(=O)C(C)C)c1C	8.8	.	.	.	.	.	77	24
CCn1c(SCC(=O)O)nnc1-c1ccc(S(=O)(=O)N2CCCC2)cc1	.	.	.	.	.	.	/	/
COc1ccc(C2=NN(S(C)(=O)=O)C(c3ccc4nccnc4c3)C2)cc1 (stereo not drawn)	.	.	.	.	.	.	/	/
CN(C)c1nc(OCCNC(=O)COc2ccc(Cl)cc2Cl)nc(N(C)C)n1	8.3	.	.	.	.	.	.	.
C(=N\Nc1ncnc2nc[nH]c12)/c1cccs1	12	.	.	.	.	.	88	43
NC(=O)c1ncn([C@@H]2O[C@H](C(=O)N[C@H](Cc3ccccc3)C(=O)O)[C@@H](O)[C@H]2O)n1	/	.	.	/	/	/	/	/
COc1cccc(C(=O)NN2C(=S)N(c3ccccc3)C(=O)C2CC(N)=O)c1 (stereo not drawn)	7.8	.	.	.	.	.	107	29
CN(C)[C@@H]1CCN(c2ccc3c(c2)OCCCN(C2CC2)S3(=O)=O)C1	/	/	.	/	/	/	/	/
SMILES	FXN GAA850 act	PG9 binder	SMARCA2 act	AI-2 QS mod	HSP90 inh	HSF1 inh	GAA30 counter	GAA850 confirm
COc1ccc(N2C(=O)c3ccccc3NC(=O)C2C(=O)NCC(C)C)cc1 (stereo not drawn)	/	.	.	/	/	/	/	/
CN1C(=O)SC(Nc2ccccc2)C1=O (stereo not drawn)	.	.	.	.	.	.	/	/
COc1ccccc1C(=O)NCCC(=O)NC1CCCCC1C (stereo not drawn)	.	.	.	.	/	.	/	/
COC(=O)[C@@H](Cc1ccccc1)NC(=O)[C@H]1O[C@@H](n2cnc3c(=O)[nH]c(N)nc32)[C@H](O)[C@@H]1O	/	.	.	/	/	/	/	/
Cc1ccc(N2C(=O)c3ccccc3C2Nc2ccccc2F)nc1 (stereo not drawn)	.	.	.	.	.	.	/	/
CCOC(=O)c1[nH]c(C)c(CC(C)C)c1C	8.5	/	/	.	.	.	40	15
C=CCSc1nc(N)c(C#N)c(-c2ccc(C)cc2)c1C#N	.	.	.	.	.	.	/	/
O=C(O)c1cccc(N/N=C/c2cn(-c3ccccc3)nc2-c2cccs2)c1	.	.	.	.	.	.	/	/
COC(=O)C1CN(Cc2cn(CCC3OCCO3)nn2)CCS(=O)(=O)N1Cc1ccc(F)cc1 (stereo not drawn)	/	/	.	/	/	/	/	/
O=C(COCc1ccncc1)N1CCN(c2ccc(F)cc2Cl)CC1	/	/	.	/	/	/	/	/
COc1ccc2nc(N3CCN(C(=O)C4COc5ccccc5O4)CC3)sc2c1 (stereo not drawn)	9.0	.	.	.	/	.	104	32
CC(C)CN1CCN(C(=O)COC(=O)c2ccc(S(C)(=O)=O)c([N+](=O)[O-])c2)CC1	9.7	.	.	/	/	/	70	15
O=C(Nc1ccc(F)cc1)OCc1cn(Cc2ccccc2Cl)nn1	/	/	.	/	/	/	/	/
COc1cc(OC)cc(C(=O)Nc2cccc3c2CCCC3)c1	.	.	.	.	.	.	/	/
O=S(=O)(NCc1ccc(Cl)c(Cl)c1)c1cc(Cl)ccc1N1CC[C@@H](O)C1	/	.	.	/	/	/	/	/
C=CCN1C(=O)[C@@H](CC(=O)NCc2cccc3ccccc23)[C@]2(C(=O)OCC)CCCCC/C=C/12	/	/	.	/	/	/	/	/
O=C(O)c1ccccc1N/N=C/c1cc(Br)cc(Br)c1O	9.3	.	.	.	.	.	135	42
CCC1(C)COC(c2ccc3c(c2)OCO3)OC1 (stereo not drawn)	.	.	.	/	/	/	/	/
CC1(C)CC(=O)c2c(O)cc(OCc3ccc(Br)cc3)cc2O1	9.4	.	.	.	.	.	99	36
CC(C)c1ccc(N(C(=O)c2csnn2)C(C(=O)NC2CCCC2)c2ccncc2)cc1 (stereo not drawn)	20	.	.	/	.	.	67	24
Cc1ccc2nc(N/N=C/c3ccco3)cc(C)c2c1	8.2	.	.	.	.	.	104	44
CCOc1ccc(Nc2n[nH]c(=S)s2)cc1	9.8	.	.	.	.	.	116	32
